Screening data from PubChem BioAssay.
This is a sample that favours compounds with a hit; in the whole collection about 3.7% have one here.
CHT allo act: CHT positive allosteric modulators, primary screen, cell-based, membrane potential dye, choline EC20. CHT-expressing cells; hits give high values; LV-AA mutant CHT in HEK293 cells. B-score at 10 µM. 310,000 tested, 0.49% active;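 active = initial fluorescence not abnormally high and integrated response B-score, plate-corrected, over 3 SD above library mean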
Target sequence (Q9GZV3 whole entry, looked up): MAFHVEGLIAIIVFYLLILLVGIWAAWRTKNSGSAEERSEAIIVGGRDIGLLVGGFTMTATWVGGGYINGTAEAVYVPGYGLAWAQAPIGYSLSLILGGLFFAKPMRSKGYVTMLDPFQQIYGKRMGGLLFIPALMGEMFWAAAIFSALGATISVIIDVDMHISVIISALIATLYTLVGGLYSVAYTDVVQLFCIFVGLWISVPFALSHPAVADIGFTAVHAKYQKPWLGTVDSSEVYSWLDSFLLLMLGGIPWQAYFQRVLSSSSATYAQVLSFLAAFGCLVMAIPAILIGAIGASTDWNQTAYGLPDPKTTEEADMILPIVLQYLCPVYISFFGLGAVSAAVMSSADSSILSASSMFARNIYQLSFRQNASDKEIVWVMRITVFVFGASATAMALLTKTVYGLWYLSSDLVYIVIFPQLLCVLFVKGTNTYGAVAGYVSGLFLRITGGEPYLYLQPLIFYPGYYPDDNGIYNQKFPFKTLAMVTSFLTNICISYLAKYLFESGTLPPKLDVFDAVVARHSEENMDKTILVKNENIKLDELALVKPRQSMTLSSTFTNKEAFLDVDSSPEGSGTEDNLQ
CHT block: inhibitors of human choline transporter CHT; High affinity choline transporter 1 (Homo sapiens), Q9GZV3; AID 488975, 2010; CHT-expressing cells, membrane potential dye, choline response; hits give low values; B-score at 10 µM; 310,000 tested, 0.86% active;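 active = B-score over 3 SD under the library average, and starting fluorescence ratio not unusually high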;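 also: choline stimulus applied at its EC90 after an EC20 pre-addition; B-score computed on integrated fluorescence ratio after choline addition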
GPR7 antag: GPR7 receptor antagonists, primary screen, cell-based, fluorescence, single concentration; Neuropeptides B/W receptor type 1 (Homo sapiens), P48145; inhibition, % at 4.4 µM; AID 1861, 2009; GPR7-expressing cells, fluorescence antagonist assay; 290,000 tested, 1.1% active; in the data active = inhibition above about 16%, passing the limit was not always enough;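 also: cells stimulated with the agonist NPW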
ANO1 block: TMEM16A chloride channel inhibitors, primary screen, cell-based, HTS. 310,000 tested, 1.2% active. normalized B-score (activity score, 25-100; higher = stronger inhibition) at 10 µM. HEK293 TMEM16A/YFP iodide influx fluorescence, ionomycin. Anoctamin-1 (Mus musculus), Q8BHY3;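 active = ratio plate-corrected score three or more library SD toward inhibition, starting fluorescence score within five deviations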;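 also: score derived from kinetic fluorescence span divided by baseline fluorescence per well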
ANO1 activ: TMEM16A chloride channel activators or potentiators, primary screen, cell-based, HTS; B-score at 10 µM; 340,000 tested, 0.3% active; HEK293 TMEM16A/YFP-H148Q/I152L, iodide quench fluorescence; hits give low values; AID 623877, 2012; Anoctamin-1 (Mus musculus), Q8BHY3;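 active = fluorescence-ratio B-score plate-corrected deviation score at least 3 library SD below zero, with starting fluorescence score within 5 deviations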;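 also: channel opened by trigger with iodide after compound preincubation; score built on the fluorescence ratio of max minus min over baseline; more negative score means more quench and so TMEM16A activation or potentiation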
Kir21 inh: inhibitors of mouse Kir2.1 inward-rectifier potassium channel; B-score at 10 µM; 310,000 tested, 0.85% active; HEK293-Kir2.1, FluxOR thallium flux fluorescence; hits give low values; AID 1672, 2009; Inward rectifier potassium channel 2 (Mus musculus), P35561;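 active = fluorescence ratio B-score at or below minus 3 SD of library scores, with starting-brightness B-score within 2 SD, cut at about -4.2 in these data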;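 also: channel flux triggered by added potassium and thallium sulfate stimulus; B-score of peak minus minimum fluorescence over baseline after thallium stimulus; more negative B-score means stronger Kir2.1 block with less thallium influx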
CHT act confirm: CHT activators, confirmation, cell-based, membrane potential dye, duplicate. shares compounds with CHT allo act. CHT-expressing cells, membrane potential dye fluorescence (FDSS); % of choline EC20–EC90 response window; HEK293 expressing CHT LV-AA mutant; choline added at its EC20. activation, % at 10 µM. 2,500 tested, 91% active. AID 504833, 2011;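 active = primary screen active, with duplicate mean activation above negative control mean plus 3 SD, cut at about 11% in these data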
HEK293 MP dye: membrane potential response in parental HEK293 cells, counter-screen for CHT activator project, cell-based, membrane potential dye; 2,500 tested, 62% active; shares compounds with CHT allo act; membrane potential dye fluorescence (FDSS); measured after EC20 choline addition; ratio readout change at 10 µM, hits read low;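 active = duplicate-averaged ratio beyond 3 SD from buffer wells, up or down, though filed actives are nearly all decreases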
Of the large screens only hits and unclear results are named; the others gave an inactive call (follow-up assays come after a bar, where shown); ! = repeats disagree.

Cc1nc(NCCCn2ccnc2)c2ccccc2n1	none | CHT act confirm 46 | HEK293 MP dye -65
CC(=O)Nc1ccc(/C=N\NC(=O)CNS(=O)(=O)c2ccc([N+](=O)[O-])cc2)cc1	none
CCOc1ncccc1C(=O)OCC(=O)N(CC)c1ccccc1	none
O=C(Cn1ccccc1=O)Nc1ccc(Cl)c(S(=O)(=O)N2CCCCC2)c1	none (no result: CHT allo act, CHT block, GPR7 antag, ANO1 block, Kir21 inh)
Cc1noc(C)c1CSc1nc2ccccc2c(=O)n1-c1ccccc1	CHT allo act 9.3 | CHT act confirm 35 | HEK293 MP dye inactive
O=c1c2ccccc2sc2ccccc12	none (no result: CHT allo act, CHT block, GPR7 antag, ANO1 block, Kir21 inh)
COC(=O)c1nnn(-c2nc(N3CCOCC3)nc(N3CCOCC3)n2)c1C	CHT allo act 7.8 | CHT act confirm 33 | HEK293 MP dye -40
CC(=O)NC(=S)Nc1sc2c(c1C(N)=O)CCC(C)C2 (stereo unspecified)	none
CCCc1cc(=O)oc2cc(C)cc(OC(C)C(=O)N[C@@H](Cc3c[nH]c4ccccc34)C(=O)O)c12 (stereo partly specified)	none
COc1ccccc1-c1nnc(SC(C)C(=O)O)n1-c1ccccc1 (stereo unspecified)	none
CCCCC[n+]1cccc2c3ccccc3ccc21	CHT allo act 7.5 | CHT act confirm 47 | HEK293 MP dye -74
CC(=O)Cn1nnc2sc(-c3ccccc3)cc2c1=O	none
Cc1csc2cc(-c3cccc([N+](=O)[O-])c3)c(-c3cccc([N+](=O)[O-])c3)c[n+]12	CHT allo act 9.3 | CHT act confirm 86 | HEK293 MP dye -87
CN(C)C(/C=C/Nc1ccc([N+](=O)[O-])cc1)=C(C#N)C#N	CHT allo act 7.1 | CHT act confirm 30 | HEK293 MP dye -55
CCC(C)NC(=O)CCS(=O)(=O)c1ccc(Br)s1 (stereo unspecified)	none
Cn1c(=O)c2c(nc(N3CCCCCC3)n2CCSc2nc3ccccc3o2)n(C)c1=O	none
O=C(C[n+]1ccc(/C=N/O)cc1)N(Cc1ccccc1)Cc1ccccc1	none
Cc1cc(NC(=O)CSc2ccc3nnc(-c4cccnc4)n3n2)no1	CHT allo act 9.3 | CHT act confirm 49 | HEK293 MP dye -42
CCn1c2ccccc2c2nn(C)c(=N)nc21	CHT allo act 7.2 | CHT act confirm 66 | HEK293 MP dye -70
COc1ccccc1NC(=O)CNC(c1ccccc1)c1ccccc1	CHT allo act 7.47 | CHT act confirm 44.2 | HEK293 MP dye inactive
CCSc1ccc2cc(OC)ccc2[n+]1CC	CHT allo act 6.3 | CHT act confirm 40 | HEK293 MP dye -54
COc1ccccc1NC(=S)NC1CCC(CC2CCC(NC(=S)Nc3ccccc3OC)CC2)CC1 (stereo unspecified)	none
COc1cccc(CNCCNC(=O)c2nonc2N)c1	none
O=C(NNc1ccc(Cl)cc1)C1CCC1	none | CHT act confirm 14 | HEK293 MP dye inactive
COc1ccc(C(CCNCc2ccc(N(C)C)cc2)c2ccccc2)cc1 (stereo unspecified)	CHT allo act 7.02 | CHT act confirm inactive | HEK293 MP dye inactive
O=c1cc(CN2CCN(CCO)CC2)c2cc3c(cc2o1)CCC3	none | CHT act confirm 46 | HEK293 MP dye -44
COc1cc(C2C(C#N)=C(N)Oc3cc(N)ccc32)cc(OC)c1OC (stereo unspecified)	CHT allo act 7.7 (no result: Kir21 inh) | CHT act confirm 40 | HEK293 MP dye inactive
Cc1ccc(NC(=O)COC(=O)CCC2CCCC2)cc1S(=O)(=O)N1CCOCC1	none (no result: CHT allo act, CHT block, GPR7 antag, ANO1 block, Kir21 inh)
O=C(Cc1ccccc1)NC1CCN(Cc2ccccc2)CC1	none
CC1(C)CC(=O)C=C(c2cccc(Cl)c2O)C1	none (no result: CHT allo act, CHT block, GPR7 antag, ANO1 block, Kir21 inh)
Nc1nc(SCc2ccc(F)cc2)ns1	none
COc1ccc(/C=C/C(=O)Nc2c(C(=O)O)[nH]c3ccccc23)cc1OC	none
Cc1ccc(S(=O)(=O)NCC(=O)OCC(=O)NCc2ccc(F)cc2)cc1	none
c1cc2c3c(cccc3c1)C(N1CCN(C3=Nc4cccc5cccc3c45)CC1)=N2	none (no result: CHT allo act, CHT block, ANO1 block, ANO1 activ, Kir21 inh)
CCCC[C@H]1COCCS(=O)(=O)N1Cc1ccccc1F	none
CCOC(=O)c1ccc2c(c1)n(CC)c(/C=C/N(C)c1ccccc1)[n+]2CC	CHT allo act 7.4 | CHT act confirm 44 | HEK293 MP dye -63
O=C(COC(=O)c1cccc(C(=O)OCC(=O)NC2CC2)n1)NC1CC1	none
Cn1c2c(c(=O)c3ccccc31)CCC(C)(C)O2	none
COc1ccc(Nc2nccc(N(C)C)c2C#N)cc1	none | CHT act confirm 50 | HEK293 MP dye -42
CC(C)n1nc(C(=O)Nc2cccc(S(=O)(=O)N3CCCCC3)c2)c2ccccc2c1=O	none (no result: CHT allo act, CHT block, GPR7 antag, ANO1 block, Kir21 inh)
COc1ccc(C(NC(=O)CN2CCCCCC2)c2ccc(OC)cc2)cc1	none
CCCCCCN1CC(C(=O)OCC)C(=O)C1=O (stereo unspecified)	none
Cc1ccc(-n2cccn2)c(CN2CCCC(CNC(=O)c3ccc(F)cc3)C2)c1 (stereo unspecified)	none | CHT act confirm 39 | HEK293 MP dye inactive
CCC[C@H]1COCCS(=O)(=O)N1Cc1ccccc1F	none | CHT act confirm inactive | HEK293 MP dye inactive
COC(=O)c1ccc(CSc2nc3ccccc3c(=O)n2-c2ccccc2)o1	CHT allo act 8.6 | CHT act confirm 19 | HEK293 MP dye inactive
Cc1ccc(N(C(=O)c2csnn2)C(C(=O)NCc2ccccc2)c2ccccn2)cc1 (stereo unspecified)	none
COc1cc(-c2nc3cnccn3c2Nc2ccccc2)ccc1O	none
CC(c1ccccc1)N(CCC(c1ccccc1)C1CCOC(C)(C)C1)C(=O)c1ccco1 (stereo unspecified)	CHT allo act 6.4, Kir21 inh -6 | CHT act confirm 34 | HEK293 MP dye inactive
CN1CCN(c2nc3c(c(=O)[nH]c(=O)n3C)n2CCCSc2nnnn2-c2ccccc2)CC1	CHT allo act 6.6 | CHT act confirm 47 | HEK293 MP dye -49
